# The whole screen tested about 390,000 compounds, of which about 4,700 (1.2%) were called active. About 4% were inconclusive and are not listed. The sample holds actives, similar compounds and a random draw of the others, so the mix is not that of the screen. Calls follow the shape of the dose curve; as a rule, active = well fitted inhibition curve with a large enough effect; inconclusive = small, poorly fitted or top-dose-only effect, or another doubt; inactive = no such curve, though single readings can be large or run the other way.
# Biological target: DNA polymerase eta (Homo sapiens) (UniProt Q9Y253)
# Sequence (Q9Y253 whole entry, looked up): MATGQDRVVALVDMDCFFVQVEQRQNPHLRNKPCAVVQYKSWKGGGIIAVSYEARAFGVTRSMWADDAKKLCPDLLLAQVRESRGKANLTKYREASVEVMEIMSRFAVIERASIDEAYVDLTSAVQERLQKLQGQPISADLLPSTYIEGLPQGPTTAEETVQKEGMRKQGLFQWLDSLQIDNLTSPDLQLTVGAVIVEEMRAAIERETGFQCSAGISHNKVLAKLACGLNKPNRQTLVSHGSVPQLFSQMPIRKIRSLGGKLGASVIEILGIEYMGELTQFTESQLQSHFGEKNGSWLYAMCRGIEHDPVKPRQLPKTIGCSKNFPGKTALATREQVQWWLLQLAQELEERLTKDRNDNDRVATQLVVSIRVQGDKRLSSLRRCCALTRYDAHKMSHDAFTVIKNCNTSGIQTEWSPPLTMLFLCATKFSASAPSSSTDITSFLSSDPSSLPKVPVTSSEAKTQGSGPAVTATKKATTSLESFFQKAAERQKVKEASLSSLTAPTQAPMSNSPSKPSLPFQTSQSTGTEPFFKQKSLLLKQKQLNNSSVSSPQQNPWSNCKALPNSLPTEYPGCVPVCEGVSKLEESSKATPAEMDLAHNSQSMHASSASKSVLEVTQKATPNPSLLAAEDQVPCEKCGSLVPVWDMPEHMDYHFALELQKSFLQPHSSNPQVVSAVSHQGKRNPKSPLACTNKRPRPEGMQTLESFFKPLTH
# Experiment: qHTS for Inhibitors of Polymerase Eta
# Settings: recombinant Pol eta, fluorescent DNA replication assay; series mostly up to 114 µM; activity change, negative = inhibition: at the top concentration
# Procedure, shortened: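 Fluorescent replication assay: 50 nM final substrate added after a 15 min room-temperature compound preincubation with 10 nM enzyme. Signal taken at 0 min and again at 10 min.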
# % is scaled to controls: 0 for no effect and ±100 for the full control effect; potency is read from the fitted curve at half-maximal effect.
Structure (SMILES),"activity change, negative = inhibition",Potency
Cc1ccc(NC(=O)c2cc3cc(C)ccc3n2C)cc1,-10.6% (inactive),
Cc1cc(C)c2c(c1)c(C)cc1nnc(SCC(=O)NCc3ccco3)n12,-9.48% (inactive),
O=C(CC(c1cccs1)N1Cc2ccccc2C1=O)Nc1ccc(F)cc1F (configuration not stated),-6.05% (inactive),
Cc1cccc(CC(=O)N2CC(=O)Nc3ccc(F)cc3C2c2ccccc2)c1 (configuration not stated),-24% (inactive),
CCOC(=O)C1CCCN(C(=O)c2ccc(CS(=O)(=O)c3ccc(Br)cc3)o2)C1 (configuration not stated),-7.23% (inactive),
Cc1ccc(S(=O)(=O)/N=C2\C=C(NS(=O)(=O)c3ccc(C)cc3)C(=O)c3ccccc32)cc1,,79.4 µM (active)
O=C(Nc1ccc(F)cc1F)c1ccc2c(=O)n3c(nc2c1)CCCCC3,7.2% (inactive),
Cc1cccc(Nc2nc(C)nc(N)c2S(=O)(=O)c2ccccc2)c1,-6.89% (inactive),
Cc1cc(/C=C2\SC(=O)N(C)C2=O)c(C)n1-c1cccc(C(=O)O)c1,,22.4 µM (active)
Cc1ccc2[nH]c3c(=O)n(CC(=O)NC(C)C)ncc3c2c1,-18.8% (inactive),
Cc1ccc(S(=O)(=O)c2nc(-c3cccs3)oc2N2CCCCC2)cc1,-5.32% (inactive),
COc1ccc(S(=O)(=O)NCc2cccn2Cc2cccc(C)c2)cc1Cl,-14.1% (inactive),
Cc1ccc(SCC(=O)NC(=O)NCc2ccco2)c(C)c1,,14.1 µM (active)
CCOc1ccccc1NC(=O)CSc1ncc(S(=O)(=O)c2ccc(C(C)(C)C)cc2)c(=O)[nH]1,,89.1 µM (active)
COc1ccc(OC)c(NC(=O)c2ccc3c(c2)C(=O)N(c2ccc(OC(C)=O)cc2)C3=O)c1,-19% (inactive),
O=C(CCS(=O)(=O)c1cc(Br)cc2c1N(C(=O)C1CC1)CC2)Nc1ccc(Br)cc1F,4.1% (inactive),
CC(=O)c1c(C)[nH]c(C(=O)COc2ccc3c(C)cc(=O)oc3c2)c1C,-17.7% (inactive),
COc1cccc(C(=O)Nc2ccc(-c3cc(C(F)(F)F)nn3-c3ccccc3)cc2)c1,-22.6% (inactive),
C=C(C)C(=O)Nc1cccc(C2=NOC3(C2)C[C@H](C(N)=O)N(C(=O)C(c2ccccc2)c2ccccc2)C3)c1 (some centres not stated),,3.98 µM (active)
Cc1nc2ccc(S(=O)(=O)N(CC(=O)Nc3ccc(F)cc3)Cc3ccccc3)cc2s1,-16.1% (inactive),
CCOC(=O)Cc1csc(NC(=O)CN(C)S(=O)(=O)c2ccc3c(c2)CCC(=O)N3)n1,-11% (inactive),

Structure (SMILES),"activity change, negative = inhibition",Potency
COc1ccc(-c2nn3c(=O)cc(CN4CCN(C(=O)c5ccc(OC)c(OC)c5)CC4)nc3s2)cc1,-13.7% (inactive),
Cc1ccc2oc3c(c(=O)c2c1)C(c1ccc([N+](=O)[O-])cc1)N(CCCN1CCOCC1)C3=O (configuration not stated),-9.44% (inactive),
CCOc1ccc(NC(=O)c2cc3c(=O)n(Cc4cccs4)ccc3nc2C)cc1,1.5% (inactive),
COc1ccccc1CNC(=O)c1ccc(-n2c(C)cc3c2CCCC3)cc1,-7.73% (inactive),
COc1ccc(Cl)cc1NC(=O)CCC(=O)c1ccc(C)cc1,-3.27% (inactive),
CC(=O)c1cccc(Nc2ccc3cc(S(=O)(=O)N4CCC(C)CC4)ccc3n2)c1,-25.7% (inactive),
COc1ccc(CCNC(=O)CSc2nc(-c3ccc(OC)c(OC)c3)ccc2C#N)cc1,-16.6% (inactive),
COc1ccc(C(=O)Nc2cccc(C(=O)OCc3cc(=O)n4c5c(sc4n3)CCCC5)c2)cc1,-3.82% (inactive),
Cc1noc(NS(=O)(=O)c2ccc(NC(=O)c3oc4ccc(F)cc4c3C)cc2)c1C,-9.51% (inactive),
COC(=O)c1ccc(Cn2c(SCC(=O)N(C)c3ccccc3)nc3ccccc32)cc1,-3.59% (inactive),
COc1ccccc1NC(=O)Cn1cnc2ccc(S(=O)(=O)N3CCC(C)CC3)cc2c1=O,-21.9% (inactive),
COc1ccccc1-n1c(-c2cc(-c3ccco3)[nH]n2)n[nH]c1=S,,50.1 µM (active)
CN(C)S(=O)(=O)c1cccc(-c2nn(-c3ccccc3)cc2/C=C2\SC(=S)N(CC(=O)O)C2=O)c1,,35.5 µM (active)
Cc1cc(C)cc(Oc2c(C(F)(F)F)oc3cc(OCC(=O)O)ccc3c2=O)c1,,35.5 µM (active)
CC(C)Cn1c(=O)c2ccccc2n2c(CCC(=O)N3CCN(c4cccc(Cl)c4)CC3)nnc12,-8.33% (inactive),
CCC(=O)N1CCc2cc(CNS(=O)(=O)c3ccc(Br)s3)ccc21,,inactive
CC(Oc1ccc(Br)cc1)C(=O)NCC(c1ccco1)N1CCCCC1 (configuration not stated),-9.97% (inactive),
Cc1c(C(=O)Nc2ccccn2)oc2ccc(Br)cc12,,39.8 µM (active)
CCOC(=O)c1cccc(NC(=O)Cn2cnc3nc4c(cc3c2=O)CCCC4)c1,-5.34% (inactive),
Cc1ccc(O)c(NC(=O)CCS(=O)(=O)c2nc(-c3ccc4c(c3)OCO4)cc(C(F)(F)F)n2)c1,-27.9% (inactive),
Cc1ccc(/C=C(\C#N)C(=O)Nc2cc(C)ccc2C)cc1,-7.43% (inactive),

Structure (SMILES),"activity change, negative = inhibition",Potency
Cc1ccc(S(=O)(=O)N2CCOCC2)cc1NC(=O)c1ccncc1,-10.2% (inactive),
CCSc1nnc2c(n1)OC(c1ccc(OCC(=O)O)cc1)Nc1ccccc1-2 (configuration not stated),-7.62% (inactive),
CN1C(=O)/C(=C/c2ccco2)SC1=Nc1cccc(C(=O)O)c1,,35.5 µM (active)
COc1ccc(SCc2cc(=O)c3ccc(C)c(C)c3[nH]2)cc1,-3.7% (inactive),
Oc1c(Cl)cc(Cl)c(Cl)c1Cc1c(O)c(Cl)cc(Cl)c1Cl,,44.7 µM (active)
COc1ccc(NC(=O)C(=O)NCc2ccco2)cc1,1.33% (inactive),
CC(NC(=O)COC(=O)c1ccc(Cl)cc1O)c1ccc(F)cc1 (configuration not stated),-13.8% (inactive),
CCCN1CCN(C(=O)Cn2ncc3ccccc32)CC1,,25.1 µM (active)
Cc1cc(N2C(=O)c3ccc(C(=O)NCc4ccccc4)cc3C2=O)no1,3.56% (inactive),
COc1ccc(CNC(=O)CCC(=O)Nc2nnc(C(C)C)s2)cc1,-6.93% (inactive),
O=C(CN1c2ccccc2S(=O)(=O)c2ccccc21)Nc1cccc(C(F)(F)F)c1,-11.6% (inactive),
Cc1ccc(Cn2c(=O)n(Cc3nc(-c4ccccc4)no3)c(=O)c3cc4c(cc32)OCO4)cc1,0.735% (inactive),
CCOc1ccccc1C1NC(=O)NC(C)=C1C(=O)OCc1ccco1 (configuration not stated),3.94% (inactive),
COc1ccc(CCNS(=O)(=O)c2cc(-c3cc(C)no3)ccc2C)cc1OC,-9.95% (inactive),
Cc1ccc(CN2CCC(CNC(=O)c3cnn(-c4ccccc4Cl)c3C3CCN(C(=O)OC(C)(C)C)CC3)CC2)cc1,-19.5% (inactive),
O=C(CCSCc1cccc(F)c1)NCc1ccccc1,11.9% (inactive),
Cc1c(Cl)cccc1NC(=O)N1CCN(C(=O)c2nsc3ccccc23)CC1,-7.64% (inactive),
CCCN(CCC)CCCNC(=O)Cn1cc2c(n1)-c1c(oc(C(=O)N3CCCC3)c1C)CC2,-14.2% (inactive),
COCCCNc1nc2c(-c3cccc(C(F)(F)F)c3)nnn2c2ccccc12,-9.1% (inactive),
O=C(COc1ccc(/C=N/NC(=O)c2ccc(O)cc2)cc1)Nc1ccc([N+](=O)[O-])cc1,,4.47 µM (active)

# — PubChem BioAssay AID588591 (National Center for Advancing Translational Sciences (NCATS), 2011)
